Source: PubChem BioAssay (Broad Institute)
Tgondii IFNg: blocks Toxoplasma gondii growth in the presence of IFN-gamma; Toxoplasma gondii growth in IFN-gamma-treated host cells; stronger effect = lower value; activity change, negative = inhibition, % (test concentration not listed); 69,000 compounds, 3.8% hits; in the data active = activity change below about -70%, passing the limit was not always enough;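 also: host cells are HeLa cells infected with Toxoplasma gondii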
Starred values were filed as active, the others as inactive; ! = repeats disagree. This excerpt belongs to a sample that is enriched for hits.

SMILES | Tgondii IFNg
c1ccc(COCC2CC3(CCN(Cc4ccoc4)CC3)CO2)nc1 (centres undefined) | 7.5
CCOC(=O)c1cnc2ccc(C(=O)OC)cc2c1Nc1ccc2c(c1)OCCO2 | -72.4*!
CS(=O)(=O)N1CCCCC12CCC2 | -20.8
O=C(OCc1ccccn1)c1ccc(COc2ccccc2Cl)o1 | 12.5
COc1cccc(CNC(=O)c2c(O)c3cccnc3n(-c3cccc(F)c3)c2=O)c1 | -98.4*
CCc1cc(C(=O)Nc2nc3c(s2)CCCCCC3)n(C)n1 | -20.3
COc1cc(NC(=O)Nc2ccc(Cl)cc2)c(-n2c(C)ccc2C)cc1OC | 166.1
Cc1nnc(Sc2c(N)n(C)c(=O)[nH]c2=O)s1 | 2.9
Cc1cccc(NC(=O)C(=O)NCCc2sc(-c3cccc(F)c3)nc2C)c1C | 123.2
COc1cc(OC)c(NC(=O)NCC(c2cccnc2)c2c[nH]c3ccccc23)cc1Cl (centres undefined) | 8.2
Cc1nc(-c2ccc(F)cc2)sc1CCNC(=O)c1ccc(Br)o1 | -56.7
COc1cc(CNc2ccc(N3CCOCC3)cc2)ccc1OCc1ccccc1F | -16.9
C=C(C)C(=O)Nc1ccc(NC(C)C)cc1 | 13.1
CCCCCCCc1nc2c(=O)[nH]c3ccccc3c2o1 | -0.4
Cc1cc2nc(CN3CC(=O)N4CC[C@@H](O)C[C@H]4C3=O)[nH]c2cc1C | 5.9
Clc1ccc(CNc2nc(-c3nnc(-c4ccccc4)o3)nc3ccccc23)cc1 | 160.5
CC(C)c1ccc(NC(=O)NCC2CNCCOC2)cc1 (centres undefined) | -6.7
Cc1cc(C)c2[nH]c(=O)c(-c3c(-c4ccccc4)ncn3CCCO)cc2c1 | 2.5
CC(C)C(=O)N1CCC[C@]2(C[C@@H](OCc3ccncc3)CO2)C1 | -1.5
CSc1n[nH]c(-c2ccc(Cl)cc2)c1SC(=O)N(C)C | -69.9
COc1cccc(-n2c(=O)c(C(=O)Nc3ccccc3)c(O)c3cccnc32)c1 | 50.4
CCc1ncc(-c2c(-c3ccccc3)ncn2Cc2ccccc2F)cn1 | 21.4
Cc1nc(N2CCCCC2)ncc1C(=O)Nc1nnc(CCc2ccccc2)s1 | -1.9
Cc1ccc(C)c(C(O)CN2CCC(Oc3cccnc3)CC2)c1 (centres undefined) | 19.6
CN1CC2(CCCN(C(=O)c3ccc4cccnc4c3O)C2)OC1=O (centres undefined) | -0.3
SMILES | Tgondii IFNg
COCC(=O)N1Cc2ncn(CC3CC3)c2C(COC)C1 (centres undefined) | 24.4
CCOc1ccc2nc(SCC)[nH]c2c1 | 54.4
Cc1nsc(NC(=O)N2CCCC(c3nc(C(C)C)no3)C2)n1 (centres undefined) | 3.8
CN1CCN(CCn2cnc(-c3ccccc3)c2-c2cnc[nH]2)CC1 | -2.4
Cc1nc2nc[nH]n2c(=O)c1CC(=O)Nc1ccc2c(c1)CN(Cc1ccccc1)C2 | -5.5
CC(C)c1nc2ccc(Br)cn2c1NC1CCCCC1 | 36.3
CCCCNC(=O)OCCOc1cc(C(F)(F)F)ccn1 | -5.6
CC1=C(C(=O)NCCCN2CC(C)CC(C)C2)C2(CCCCC2)OC1=O (centres undefined) | -80.5*
c1ccc2c(c1)CC1(CCCCC1)n1nnnc1-2 | 27.8
COc1cc2cc(C)c(SCC(=O)N3CC(=O)Nc4ccccc43)nc2cc1OC | 8.8
C/C=C/c1ccc(C2[C@H]3CNC[C@@H]2N3C(=O)Nc2ccccc2Cl)cc1 (some centres undefined) | 44.5
Cc1oc(-c2cccc(Cl)c2)nc1Cn1nnc(C(=O)Nc2cccc(Cl)c2)c1C | -86.1*
CCOc1ccccc1-c1nc(Cc2noc(-c3ccccc3)n2)c(C)o1 | -100.7*
O=C(C1CCOCC1)N1CCC2(CC1)CNS(=O)(=O)c1ccccc1OC2 | 6.3
Cc1ccc(S(=O)(=O)N2CCC3(CC3C(=O)Nc3cccc(F)c3)C2)cc1F (centres undefined) | -64.7
Cn1ccc2c(-c3ccc(C(=O)O)cn3)ccnc21 | 11.9
Cc1cccc(-n2ncc3c(NCCCn4ccnc4)ncnc32)c1 | 58.2
COc1ccc2c(c1)CCC/C2=N\NC(N)=S | -99.1*
CN(C)CC(=O)N1[C@@H](CO)[C@@H](c2ccccc2)C12CN(C(=O)c1ccc(F)cc1)C2 | 19.6
CCC(NC(=O)CC(=O)Nc1ccc(C)c(Cl)c1)c1nc(C)no1 (centres undefined) | -5.1
COC(=O)Nc1ccc2[nH]cc(CCNC(C)=O)c2c1 | 6.2
COc1ccc(-c2nc(CSc3nc4c(c(=O)[nH]3)CN(Cc3ccccc3)CC4)c(C)o2)cc1 | -77.3*
O=c1cc(Nc2cccc(C(F)(F)F)c2)nc[nH]1 | -102.8*
Cc1nc(-c2cccc(F)c2)sc1CCNC(=O)C(=O)Nc1ccc2c(c1)OCO2 | -97.9*
CC(NC(=O)c1c(O)c2cccnc2n(-c2cccc(F)c2)c1=O)c1ccccc1 (centres undefined) | -108.6*
SMILES | Tgondii IFNg
COc1cccc(NC(=O)N2[C@@H](CO)[C@@H](c3ccccc3)[C@@H]2CNCC(C)C)c1 | 5.8
CCOC(=O)c1cc(C(=O)OC)c(C)nc1N1CCCN(Cc2ccc(F)cc2)CC1 | -76.7*
CC(C)(COC(=O)Nc1ccc(Cl)cc1)n1cccc1 | 10.0
Cc1ccc(Nc2nc(C(=O)Nc3ccccc3Cl)nc3ccccc23)cc1 | -57.6
Cc1oc(-c2ccccc2Cl)nc1CSc1nc2c(=O)[nH]cnc2n1-c1ccccc1 | -3.3
O=C(NCc1ccncc1)c1cccc2[nH]cc(CN3CCCC3)c12 | 57.3
COc1ccc(C2c3[nH]c4ccccc4c3CCN2C(=O)Cc2cccs2)cc1 (centres undefined) | 228.7
CN(C)CCC=C1c2ccccc2CCc2ccccc21 | -74.8*!
CCS(=O)(=O)N1CCC2(CC1)CC(OC)CO2 (centres undefined) | -84.8*
COc1ncc(C(=O)NC(C)C23CC4CC(CC(O)(C4)C2)C3)cn1 (centres undefined) | -10.9
COC(=O)c1ccc(NC(=S)NCC2OCCc3ccccc32)cc1 (centres undefined) | 4.0
COc1ccc(S(=O)(=O)N2CC3(CN(C(=O)CN(C)C)[C@@H](CO)c4c3c3ccc(OC)cc3n4C)C2)cc1 | -27.9
Cc1nnc(Sc2nc3ccc(Cl)cc3s2)n1-c1ccc2c(c1)OCCO2 | -15.0
Oc1c(Cl)cc(Cl)c2cccnc12 | -82.9*
Cn1cc(-c2ccno2)c(C(=O)NC(Cc2cccs2)c2ccccn2)n1 (centres undefined) | -26.6
COc1ccc(S(=O)(=O)Nc2ccc3c(c2)C(=O)N([C@H](C)CO)C[C@H](C)[C@@H](CN(C)S(=O)(=O)c2ccc(Cl)cc2)OCCCC[C@@H](C)O3)cc1 | 4.0
CC(C)N1CCc2c(nc(C3CCCCN3C(=O)c3cc4c(s3)CCCC4)[nH]c2=O)C1 (centres undefined) | 0.7
Cc1cccn2c(CC(=O)NCc3cn4c(n3)SCC4)cnc12 | -17.9
COc1ccc(Cl)cc1NC(=O)c1nc(Nc2ccccc2)c2ccccc2n1 | 83.7
COC(=O)c1c(C(=O)OC)c2n(c1C)Cc1ccccc1C2 | 12.7
